Source: PubChem BioAssay AID1850 (Southern Research Specialized Biocontainment Screening …, 2009)
The campaign covered roughly 310,000 compounds. About 1,000 (0.32%) were called active. These entries were drawn from the full list. Results with a measured potency or affinity are listed apart. Unmarked numbers belong to inactive results. How the calls were made is not given here.

Test: Inhibition of PhoP regulon, Salmonella typhi GFP reporter cells, confirmation, 4 h (AID 1850);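 further: 0% = induced wells with vehicle and 100% = uninduced wells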
Settings: Salmonella Typhi PhoP-promoter GFP reporter, fluorescence, at 50 µM, stronger effect = higher value

Row | SMILES | inhibition
1 | Cc1cc(N(CCCl)CCCl)ccc1/C=N/N=C(\N)c1cnccn1 | 1.24%
2 | CC(C)(C)c1ccc(C(=O)NCC(=O)OCC(=O)Nc2nc(-c3ccc(F)cc3)cs2)cc1 | 6.97%
3 | Cc1ccc(C)c2[nH]c(=O)c(CN(CC3CCCO3)S(=O)(=O)c3ccc4c(c3)OCCO4)cc12 (stereo not given) | -7.59%
4 | NC(=O)CN1CCN(CCN2C(=O)c3cccc4cccc(c34)C2=O)CC1 | 10.1%
5 | CCN(CC)CCN1C(=O)c2cccc3cc(N)cc(c23)C1=O | 6.76%
6 | COCCCNCCCOc1ccc(C(C)(C)c2ccccc2)cc1 | 0.01%
7 | CC1CCN(CCCCOc2ccc(C(C)(C)C)cc2)CC1 | -0.73%
8 | COCCNCCCOc1ccc(C(C)(C)c2ccccc2)cc1 | 3.55%
9 | Cc1ccc(OCCCCCCN2CCNCC2)cc1 | 11.8%
10 | CC(C)(c1ccccc1)c1ccc(OCCN2CCOCC2)cc1 | -18%
11 | CC(C)(C)c1ccc(OCCCN2CCCC2)cc1 | -5.11%
12 | Cn1c(SCC(=O)Nc2ccc3c(c2)OCCO3)nnc1-c1ccccn1 | -2.36%
13 | COCCNc1c([N+](=O)[O-])c(=O)n(-c2ccccc2)c2ccccc12 | -1%
14 | Cn1c(N)c(N2CCN(c3ccccc3)CC2)c(=O)[nH]c1=O | -2.5%
15 | O=C(COC(=O)CCC(=O)c1ccc(F)cc1)NCc1ccco1 | 11.3%
16 | COC(=O)c1sc2ccccc2c1NC(=O)c1ccc(S(=O)(=O)N2CCCCC2)cc1 | 10.9%
17 | CN(CCOc1ccc(Cl)cc1)C(=O)C1CCN(C(=O)c2ccc(Cl)cc2)CC1 | -3.38%
18 | CC(=O)NC(c1ccccc1)c1cc([N+](=O)[O-])c2cccnc2c1O (stereo not given) | 0.16%
19 | CCCC(=O)NC(c1cccs1)c1cc([N+](=O)[O-])c2cccnc2c1O (stereo not given) | -5.59%
20 | CCCC(=O)NC(c1ccco1)c1cc(Cl)c2cccnc2c1O (stereo not given) | -13.5%

Row | SMILES | inhibition
21 | CC(C)C(=O)NC(c1cccs1)c1cc([N+](=O)[O-])c2cccnc2c1O (stereo not given) | -8.78%
22 | COc1ccc(S(=O)(=O)N2CCOCC2)cc1N=Nc1sc(N)nc1-c1ccccc1 | 0.93%
23 | CCCCOC(=O)C1CCCC(C(=O)OCCCC)N1 (stereo not given) | 2.58%
24 | CCCCCOC(=O)CC(C(=O)OCCCCC)N1CCCCC1 (stereo not given) | 1.36%
25 | CCCCCCCCOC(=O)C[N+](C)(C)C/C=C(/C)Cl | -1.52%
26 | CCCCCCCCCCOC(=O)C[N+](C)(C)C/C=C(/C)Cl | -3.67%
27 | CC12CN3CCN(CC(C3)/C1=N/NC(=O)Nc1ccccc1)C2 | 3.04%
28 | CCOc1ccc(NC(=O)CN(C)C(=O)c2cn3ccccc3n2)cc1OCC | -2.5%
29 | O=C(c1ccc(F)cc1)C1CCN(C(=S)Nc2ccc(F)cc2)CC1 | 1.13%
30 | C/C(=N\NC(=O)c1nnn(-c2nonc2N)c1-c1ccc2c(c1)OCO2)c1ccccc1 | -37.7%
31 | CC1CC(C)CN(CCOc2cccc(Cl)c2Cl)C1 (stereo not given) | -0.58%
32 | CC1CN(CCOc2ccc(Cl)cc2Cl)CC(C)O1 (stereo not given) | 10.8%
33 | CC1CC(C)CN(S(=O)(=O)N2CCCC(C(=O)NCCc3ccccc3)C2)C1 (stereo not given) | 6.06%
34 | NS(=O)(=O)c1ccc(CCNC(=O)c2cc([N+](=O)[O-])ccc2N2CCCCC2)cc1 | 7.9%
35 | O=C(CCc1ccc(S(=O)(=O)N2CCOCC2)cc1)N1CCN(Cc2ccc3c(c2)OCO3)CC1 | -0.09%
36 | CCN1CCN(CCNC(=O)c2ccc3c(c2)N(Cc2ccc(F)cc2)C(=O)c2ccccc2S3=O)CC1 (stereo not given) | -3.27%
37 | CCN1CCN(CCNC(=O)c2ccc(/C=C3/Sc4ccccc4N(Cc4cccc(Cl)c4)C3=O)cc2)CC1 | 47.7%
38 | Cc1ccc(C(=O)Nc2cccc(C(=O)NC3CCCCC3)c2)cc1 | 7.56%
39 | CCOC(=O)c1c(C)c(-c2ccccc2)n(CC(=O)N2CCN(C)CC2)c1C | -2.34%
40 | O=C1Nc2ccccc2Nc2ccc([N+](=O)[O-])cc21 | -12.2%

Row | SMILES | inhibition
41 | O=C1Nc2ccccc2C1=Nc1cccc([N+](=O)[O-])c1 | 6.17%
42 | COc1ccccc1OCc1ccc(C(=O)NCc2ccco2)o1 | -2.77%
43 | O=C(N/N=C/c1sc2ccccc2c1O)c1ccccc1 | -3.49%
44 | COc1ccc2cc(C(=O)N/N=C/c3sc4ccccc4c3O)ccc2c1 | -4.14%
45 | COc1ccc(C(=O)N/N=C/c2c[nH]c3ccccc23)cc1 | 4.58%
46 | O=C(N/N=C/c1ccccc1O)c1cccc2ccccc12 | 3.31%
47 | Cc1ccc(CN2CCCN(Cc3ccc(F)cc3Cl)S2(=O)=O)cc1 | 0.28%
48 | O=C(O)C1CC(O)CN1c1nc(Cl)ccc1[N+](=O)[O-] (stereo not given) | 4.36%
49 | O=C1CC2(CCCC2)Oc2ccccc21 | 9.18%
50 | CC(C)(C)c1cc(NCCCn2ccnc2)n2ncc(-c3ccc(Cl)cc3)c2n1 | -8.35%
51 | CC(C)Nc1cc(C(C)(C)C)nc2c(-c3ccccc3)cnn12 | 0.99%
52 | CC(C)(C)c1cc(NCCCn2ccnc2)n2ncc(-c3ccccc3)c2n1 | 12.3%
53 | CC(C)(C)c1cc(NCc2ccccn2)n2ncc(-c3ccc(Cl)cc3)c2n1 | -9.09%
54 | COC(=O)[C@@H](NC(=O)N1CCC(Cc2ccccc2)CC1)C(C)C | -13.1%
55 | CC(C)C(C(=O)NCC1CCCO1)N(C(=O)CNS(=O)(=O)c1ccc(F)cc1)C1CCCCC1 (stereo not given) | -5.01%
56 | Cc1cccc(C)c1NC1=NC(C)(C)N=C(N)N1 | -2.14%
57 | Cc1ccccc1NC1=NC(C)(C)N=C(N)N1 | 2.17%
58 | CC1(C)N=C(N)NC(Nc2ccccc2)=N1 | 3.29%
59 | Cc1cccc(NC2=NC(C)(C)N=C(N)N2)c1 | -5.24%
60 | CCCCC(=O)N/N=C/c1ccc(N2CCOCC2)c([N+](=O)[O-])c1 | 5.66%
